# According to ChEMBL document CHEMBL1157539, “Thousands of chemical starting points for antimalarial lead identification” (Nature, 2010):
# Key:
# Format in all cases: functional
# Plasmodium falciparum [1] = test: GSK_TCMDC: Inhibition of Plasmodium falciparum 3D7 in whole red blood cells, using parasite LDH activity as an index of growth. Test compounds present at 2uM
# Plasmodium falciparum [2] = test: GSK_TCMDC: Inhibition of Plasmodium falciparum Dd2 in whole red blood cells, using parasite LDH activity as an index of growth. Test compounds present at 2uM
# HepG2 = test: GSK_TCMDC: Percent inhibition of human HepG2 cell line. Test compounds present at 10uM.
SMILES,Inhibition (Plasmodium falciparum [1]),Inhibition (Plasmodium falciparum [2]),Inhibition (HepG2)
O=[N+]([O-])c1cccc(/C=N/Nc2ccnc3cc(F)ccc23)c1,100%,100%,4%
CC12CCC(CN(CC(O)Cn3c4ccccc4c4cc(I)ccc43)C1)C2(C)C.Cl (configuration not stated),94%,82%,0%
COc1cc2nc(NCCc3ccccc3)nc(NCCCc3ccccc3)c2cc1OC,100%,100%,21%
COc1ccc(C(=O)CC(=O)c2ccc(OC)cc2OC)c(OC)c1,98%,0%,1%
O=[N+]([O-])c1cccc(NC(=S)N2CCCN(Cc3ccc(F)cc3F)CC2)c1,99%,98%,5%
Cc1cccc2nc(-c3ccc(-c4ccc(CN5CCCCC5)cc4)cc3)[nH]c12.O=C(O)C(F)(F)F,100%,99%,27%
COc1ccc2nccc([C@@H](O)CN3CCC(NCc4cc5c(Cl)cc(Cl)cc5[nH]4)CC3)c2c1.O=C(O)C(=O)O,100%,86%,93%
C/C(=C\C(=O)NC1CC1)c1ccccc1OCc1ccccc1,90%,1%,3%
COc1cccc(CNC[C@@H](O)[C@H](Cc2ccccc2)NC(=O)c2cc(C(C)C)cc(N3CCCC3=O)c2)c1,95%,61%,1%
O=C(Nc1cccc(-c2nn3ccccc3c2-c2ccnc(Nc3cccc(C(F)(F)F)c3)n2)c1)c1c(F)cccc1F,97%,91%,43%
CCC(=O)N(c1ccccc1)C1CCN(CCCC(NC(=O)Nc2cc(C(F)(F)F)cc(C(F)(F)F)c2)c2ccc(Cl)c(Cl)c2)CC1 (configuration not stated),99%,18%,29%
Cc1cnc(Nc2ccccc2)nc1NCCC(=O)Nc1ccccc1.O=C(O)C(F)(F)F,89%,7%,10%
Nc1nc2c(c(=O)[nH]1)CN(S(=O)(=O)c1ccc(C(=O)N[C@@H](CCC(=O)O)C(=O)O)cc1)CC2,95%,96%,49%
Clc1cc2c(Nc3ccc(Oc4ccccc4)cc3)ccnc2cc1-c1ccc(CNCCN2CCOCC2)o1,100%,89%,0%
Fc1cccc(C=NNc2ccnc3cc(Cl)ccc23)c1,99%,91%,6%
Cc1cc(N[C@@H](Cc2ccccc2)C(=O)NCCOc2ccccc2)nc(NCCc2ccccn2)n1.O=C(O)C(F)(F)F,92%,42%,12%
COc1ccc(Cc2nc3c(n2C(C)=O)SC(c2ccc(Cl)c(Cl)c2)=NN3C(C)=O)cc1,94%,22%,0%
Cc1noc(C)c1-c1cccc(CNCc2cccc(-c3cccc(-c4nc5ccccc5[nH]4)c3)c2)c1.O=C(O)C(F)(F)F,100%,54%,22%
C=CCOC(=O)N1CCC(CNCc2ccc(-c3ccc(-c4nc5ccccc5[nH]4)s3)cc2)C1.O=C(O)C(F)(F)F (configuration not stated),100%,76%,29%
COc1cc2nc(N3CCC(CNC(=O)c4ccc(-c5ccc(Cl)cc5)cc4)CC3)nc(N)c2cc1OC,100%,100%,99%

SMILES,Inhibition (Plasmodium falciparum [1]),Inhibition (Plasmodium falciparum [2]),Inhibition (HepG2)
COc1ccc(NC(=O)c2ccc(-c3nc(-c4ccccc4)cs3)cc2)cc1N1CCN(C)CC1.O=C(O)C(=O)O,93%,13%,17%
CN(C)c1ccc(CN2CCCCC(NC(=O)c3cc(-c4ccccc4F)cs3)C2)cc1.O=C(O)C(F)(F)F (configuration not stated),100%,28%,13%
CN(C)c1ccc(C=Cc2nc(=O)c3ccccc3o2)cc1,96%,97%,6%
Cc1ccc(NC(=O)NC2CCN(c3ccnc4cc(Cl)ccc34)CC2)cc1.O=C(O)C(F)(F)F,100%,47%,4%
COc1cc2nc(N3CCN(c4nc(N)c5cc(OC)c(OC)cc5n4)CC3)nc(N)c2cc1OC,100%,99%,13%
Cc1cccc2nc(-c3ccc(-c4cccc(NC(=O)NCc5cccc(F)c5)c4)s3)[nH]c12,88%,8%,24%
CN(C)CCN(C)Cc1ccc(-c2ccc3c(Nc4ccc(Cl)cc4F)ccnc3c2)o1,100%,76%,20%
CCC[C@@H]([C@@H](CC(C)C)C(=O)N[C@@H](CCCNc1nccc(C(F)(F)F)n1)C(=O)Nc1nccs1)N(O)C=O,99%,98%,0%
COc1cccc2cc(C(=O)N[C@@H](CC(C)C)C(=O)N[C@H](/C=N/N(C)C(=O)OC(C)(C)C)CC(=O)OC(C)(C)C)oc12,87%,67%,5%
COc1ccc2c(N/N=C/c3cccc([N+](=O)[O-])c3)ccnc2c1,100%,99%,0%
CCc1c(CCNCCCCCCNCCc2ccccc2)ccc(OC)c1OC.Cl,100%,3%,33%
CNS(=O)(=O)c1ccc(NC(=O)c2cc(-c3cccnc3)nc3ccc(Br)cc23)cc1,100%,55%,9%
N#Cc1ccc(NC(=O)c2ccc(C(=O)NCCCCN3CCC(c4ccc5c(c4OCCOC4CCCCO4)CCCC5)CC3)cc2)cc1 (configuration not stated),99%,97%,72%
CN1CCN(c2nsc3ccc(-c4ccc(OCCN5CCCC5)cc4)cc23)CC1.O=C(O)C(F)(F)F,100%,99%,57%
COc1ccc(Nc2nc(C)cc(NCc3ccc(-c4c(C)noc4C)cc3)n2)cc1,99%,50%,48%
O=C(Nc1cccc(-c2ccc(-c3nc4cc(F)ccc4[nH]3)cc2)c1)c1ccncc1,100%,96%,52%
Fc1ccc(CNc2ccc3ncc(-c4cccnc4)n3n2)cc1,87%,7%,7%
O=C(C=Cc1ccc(Cl)c(Cl)c1)NCCCCCN1CCC(CCNC(=O)c2cccc3ccccc23)CC1,85%,0%,17%
COc1ccc2nccc([C@@H](O)CN3CCC(NCc4ccc5nsnc5c4)CC3)c2c1.O=C(O)C(=O)O,95%,64%,12%
COc1ccc(NC(=O)CCNc2cc(C)nc(Nc3ccccc3)n2)cc1.O=C(O)C(F)(F)F,92%,15%,0%

SMILES,Inhibition (Plasmodium falciparum [1]),Inhibition (Plasmodium falciparum [2]),Inhibition (HepG2)
CC(C)(C)OC(=O)N1CCN(c2ccccc2NC(=O)c2cccc(C(F)(F)F)c2Oc2ccc(F)cc2)CC1,100%,9%,3%
Br.CC1(C)NC(N)=NC(=N)N1OCCSCc1cc(Cl)sc1Cl,93%,72%,70%
COc1ccc2[nH]c(-c3ccccc3)cc(=NN=Cc3ccncc3)c2c1,99%,27%,14%
Cc1cc(N[C@@H](Cc2ccccc2)C(=O)NCCc2ccccc2)nc(NCCOc2ccccc2)n1.O=C(O)C(F)(F)F,95%,14%,10%
CCN(CC)CCN(Cc1ccc(-c2ccc(C(F)(F)F)cc2)cc1)C(=O)Cn1c(CCc2cccc(F)c2F)nc(=O)c2ccc(F)cc21.O=C(O)C(O)C(O)C(=O)O,98%,41%,14%
COc1ccccc1C1CN(CCNC(=O)c2nc(C)c[nH]2)Cc2ccccc2O1 (configuration not stated),90%,86%,4%
COc1ccc(CC2(c3ccc(F)cc3)N=C(N)N(CCCc3cccnc3)C2=O)cc1.O=C(O)C(F)(F)F (configuration not stated),98%,97%,12%
COc1cc2ncnc(NCCc3ccccc3Cl)c2cc1OC,88%,11%,0%
Oc1ccc(Br)cc1C(O)CNCc1ccccc1OCc1ccccc1 (configuration not stated),100%,100%,25%
COc1ccc(-c2cccc(NC(=O)c3ccc(F)cc3)c2)cc1CNC(C)C.O=C(O)C(F)(F)F,83%,9%,32%
Cc1cc(Nc2ncc(C#N)c(Nc3ccccc3C(N)=O)n2)ccc1N1CCN(C)CC1.Cl,94%,94%,99%
Cc1ccc(C2(C)CN(CCCOc3cccc(-c4ccc(C(=O)NC(C)C)cc4)c3)CCO2)cc1 (configuration not stated),93%,89%,15%
Cc1ccc(Nc2nccc(N(C)c3ccc4c(c3)nc(NC(=O)Cc3ccc(Cl)c(Cl)c3)n4C)n2)cc1S(N)(=O)=O.O=C(O)C(F)(F)F,94%,60%,71%
COCCCNc1sc(S(=O)(=O)c2ccccc2)nc1S(=O)(=O)c1ccc(C)cc1,84%,44%,7%
Cc1cccc(CNc2nccc3[nH]c4ccccc4c23)c1.O=C(O)C(F)(F)F,92%,51%,14%
CCCC1N=C(N)N=C(N)N1c1ccc(Cl)cc1.Cl (configuration not stated),96%,0%,14%
Cc1cc(N2CCN(CC3CCN(C)CC3)CC2)nc(Nc2ccc(Cl)cc2)n1,99%,89%,20%
Br.CC1(C)NC(N)=NC(=N)N1OCCSc1ccc(Cl)c(Cl)c1,96%,95%,65%
O=C(C1CCCCC1)N1CCOC(CCN2CCC(c3ccccc3)CC2)(c2ccc(Cl)c(Cl)c2)C1 (configuration not stated),92%,86%,6%
